Assay outcomes from PubChem.
Only some compounds are listed: those with a hit (about 7.8% of all), similar ones and a draw of the others.
HCV inhibitor = qHTS Assay for Inhibitors of Hepatitis C Virus (HCV). Huh7.5.1 HCVcc-Cre infection, luciferase reporter, 44 h. Potency, µM (top dose mostly 41.8 µM), without a hit: top-dose activity change, negative = inhibition, most hits filed as inhibitors. 3.4% of 340,000 active. AID 651820, 2012; active = well fitted inhibition curve with a large enough effect; inconclusive = small, poorly fitted or top-dose-only effect, or another doubt; inactive = no such curve, though single readings can be large or run the other way; also: potency is read from the fitted curve at half-maximal effect
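1,000 cells/well; 4 h culture; + compound; + HCVcc-Cre (~0.5 moi); 44 h; luciferase substrate, RT 15 min; read 15 sec.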
LASV entry inh = qHTS for Inhibitors of binding or entry into cells for Lassa Virus; 1.2% of 300,000 active; Lassa virus pseudotype entry inhibition, cell reporter; AID 540256, 2011; Potency, µM (top dose mostly 37.9 µM), without a hit: top-dose activity change, negative = inhibition, hits mostly inhibitors; calls by dose curve; tested in HEK293 cells; also: potency is read from the fitted curve at half-maximal effect; nearly all actives have a fitted effect of over 50% in size
VACV Venus inh = qHTS for Stage-Specific Inhibitors of Vaccinia Orthopoxvirus: Venus Reporter Primary qHTS; Vaccinia virus Venus reporter expression, fluorescence; Potency, µM (top dose mostly 36.5 µM), without a hit: at the highest dose activity change, negative = inhibition, most hits filed as inhibitors; 0.46% of 330,000 active; calls by dose curve; tested in A549 cells; also: potency is read from the fitted curve at half-maximal effect; nearly all actives have a fitted effect of over 30% in size
HCMV antiviral = qHTS Assay for inhibitors of the human cytomegalovirus (HCMV); HFF cells, HCMV-luciferase reporter, 72 h; active compounds read low; activity change, negative = inhibition, % at 57.5 µM; 4.5% of 410,000 active; AID 1259415, 2018; in the data active = activity change below about -60%; inconclusive = no clear call, values can overlap the other calls; inactive = above about -39%
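After 16 h attachment at 37C, HFF cells received test compound and HCMV-luciferase (1 PFU/cell); reporter luminescence read 72 h later, data normalized against buffer-only and known inhibitor Salinomycin.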
VACV mCherry inh = qHTS for Stage-Specific Inhibitors of Vaccinia Orthopoxvirus: mCherry Reporter Primary qHTS; AID 720579, 2013; Potency, µM (doses to about 36.5 µM), for inactives: at the highest dose activity change, negative = inhibition, usual class: inhibitors; Vaccinia virus mCherry reporter infection, fluorescence; 0.63% of 310,000 active; calls by dose curve; tested in A549 cells; also: potency is read from the fitted curve at half-maximal effect; nearly all actives have a fitted effect of over 35% in size
Marburg entry inh = qHTS for inhibitors of binding or entry into cells for Marburg Virus. Potency, µM (titrated, usually from 37.8 µM), for the others: at the highest dose activity change, negative = inhibition, hits mostly inhibitors. 1.8% of 300,000 active. AID 540276, 2011. Marburg virus pseudotyped entry inhibition, cell reporter; calls by dose curve; tested in HEK293 cells; also: potency is read from the fitted curve at half-maximal effect
Numbers without * were called inactive; i = inactive; ? = inconclusive; nt = no result given; ! = not confirmed by another sample; [ ] = remark or other dose. % is scaled to controls: 0 for no effect and ±100 for the full control effect.

SMILES | HCV inhibitor | LASV entry inh | VACV Venus inh | HCMV antiviral | VACV mCherry inh | Marburg entry inh
COc1ccc(C(=O)CCC(=O)Nc2ccc(F)cc2F)cc1 | nt | 19.7%[46.1 µM] | -0.8% | -7.0 | 6.1% | nt
CC12CCC(=O)C=C1CCC1C2CCC2(C)C(O)CCC12 (stereo not drawn) | -10.7% | nt | -6.7% | 6.5 | 13.5% | nt
Cc1cc(C)cc(N(CCC#N)C(=O)CSc2nc3ccccc3c(=O)[nH]2)c1 | -18.6% | ? | -15.3% | 14.6 | i | 10µM*
Cc1ccc2c(=O)cc(C(=O)Nc3cccc(Cl)c3C)oc2c1C | nt | 0.3%[46.1 µM] | -2.2% | 38.9 | 9.1% | 24.3%[46.1 µM]
O=C(CCC1CCCC1)N1CCc2c([nH]c3ccccc23)C1c1ccc(Cl)cc1 (stereo not drawn) | nt | ? | 7.8% | -69.2* | i | nt
Cc1cccc(N(CC(O)Cn2c3ccccc3c3ccccc32)S(=O)(=O)c2ccc(F)cc2)c1 (stereo not drawn) | nt | ? | -15.6% | -107.5* | -14.5% | ?
COc1ccc(NC(=O)C2CCN(c3cnccn3)CC2)cc1Cl | -9.4% | -9.9%[46.1 µM] | -6.8% | -60.2*! | -7.4% | ?
COc1ccccc1Cn1ccn(Cc2c(F)cccc2Cl)c(=O)c1=O | nt | -12.5%[46.1 µM] | -3.7% | 22.7 | -9.8% | nt
Cc1ccc(NC(=O)C2CCCN(C(=O)c3ccc(Cl)cc3)C2)cc1S(=O)(=O)N1CCOCC1 (stereo not drawn) | 3.98µM* | ? | -26.0% | -72.4* | i | ?
O=C(Nc1nncs1)C1CC(=O)N(CCc2ccc(F)cc2)C1 (stereo not drawn) | 8.5% | -3.5%[46.1 µM] | 0.0% | -66.0* | -1.5% | -0.2%[46.1 µM]
CC(=O)N(Cc1ccc(F)cc1)C1=C(NCc2ccccc2)C(=O)c2ccccc2C1=O | 5.01µM* | 6.31µM* | 3.55µM* | nt | 2.51µM* | ?
O=C(NCc1ccco1)c1ccc(N2CCOCC2)c([N+](=O)[O-])c1 | 12.3% | ? | 1.7% | ? | i | -18.0%[46.1 µM]
Cc1ccc(-c2csc3nc(SCC(=O)N(C)C)n(Cc4ccccc4)c(=O)c23)cc1 | 31.6µM* | ? | ? | 37.2 | -5.5% | ?
CCOc1ccc(NC(=O)c2ccc(F)c(S(=O)(=O)N(CC)Cc3ccccc3)c2)cc1 | nt | ? | -38.8% | -97.2* | -43.5% | nt
Cc1cccc2c(Nc3ccc4c(c3)OCO4)nc(CN3CCC(N4CCCCC4)CC3)nc12 | nt | nt | -11.6% | nt | i | nt
Cc1ccc(NC(=O)CN2C(=O)CCc3cc(S(=O)(=O)N4CCOCC4)ccc32)c(C)c1 | nt | 4.0%[46.1 µM] | -6.1% | 17.5 | -17.6% | nt
COc1ccc(C(=O)Nc2ccc(OC)c(OC)c2)cc1 | -9.7% | 24.2% | nt | 43.6 | nt | ?
CCCCN(CCCNC(=O)c1cc(Nc2ccc(OC)cc2)nc2ccccc12)Cc1ccccc1 | nt | 25.6%[46.1 µM] | -23.8% | -70.7* | -20.5% | 7.6%[46.1 µM]
CC(=O)N1c2ccc(S(=O)(=O)N3CCC(C(=O)Nc4cccc(F)c4)CC3)cc2CC1C (stereo not drawn) | ? | 4.1%[46.1 µM] | -17.2% | -61.3* | -13.8% | -2.5%[46.1 µM]
CCN(CC)CCCn1c(=S)[nH]c2cc(Cl)ccc2c1=O | 7.08µM* | -0.5% | nt | -9.4 | nt | -18.4%
CN(C)c1ccc(/C=C/c2nc3ccccc3o2)cc1 | nt | nt | -17.6% | nt | 24.5% | nt
Cc1ccc(SCC(=O)NNC(=O)c2cncc(Br)c2)cc1 | 6.3% | -3.8% | -4.1% | ? | -8.7% | ?
CCNc1nc(N2CCCC2)nc(N2CCCC2)n1 | 11.2µM* | -6.6%[46.1 µM] | -22.9% | -31.5 | -21.9% | ?
CCc1cccc(NC(=O)C2CCN(S(=O)(=O)c3cccs3)CC2)c1 | ? | -4.9% | -17.8% | -22.1 | i | -0.6%
CCC(O)C1CCN(Cc2cn(Cc3ccccc3)nc2-c2cc3ccccc3o2)CC1 (stereo not drawn) | ? | nt | -26.8% | -61.3* | -7.4% | nt
SMILES | HCV inhibitor | LASV entry inh | VACV Venus inh | HCMV antiviral | VACV mCherry inh | Marburg entry inh
CCOc1ncccc1C(=O)Nc1ccc(C)c(S(=O)(=O)N2CCCCCC2)c1 | 14.1µM* | nt | nt | -15.4 | nt | nt
O=C(N/N=C/c1cccnc1)C1CC1(c1ccccc1)c1ccccc1 (stereo not drawn) | ? | -4.9% | -11.5% | -67.1* | i | ?
CCOC(=O)c1c(S(=O)(=O)NCC(=O)Nc2cccc(CC)c2)c(C)n(C)c1C | nt | ? | -12.0% | -5.6 | -11.5% | nt
O=C(CC1CCCCC1)N1CCCC(c2nc(-c3ccc(S(=O)(=O)N4CCCC4)cc3)no2)C1 (stereo not drawn) | ? | -24.2% | -28.0% | -70.6* | -11.7% | -26.1%
Nc1ccc(Cl)cc1/C(=N\O)c1ccccc1 | nt | nt | nt | nt | nt | -21.7%
C=C1CCC[C@]2(C)C[C@H]3OC(=O)C(CNC(C)(CO)CO)[C@H]3CC12 (stereo partly drawn) | -9.0% | 8.6% | ? | -85.6* | 7.94µM* | ?
CC1CCN(CCNC(=O)c2ccc3c(=O)n(CCc4ccccc4)c(=O)[nH]c3c2)CC1 | nt | nt | nt | -0.6 | nt | nt
CCN(CC)c1ccc(NC(=O)c2ccc(=O)[nH]c2)cc1S(=O)(=O)Nc1ccccc1OC | 22.4µM* | -29.3%[46.1 µM] | -24.6% | 9.0 | i | ?
CCc1ccccc1NC(=O)Nc1ccc2snnc2c1 | nt | ? | -6.0% | -70.4* | -5.8% | 9.0%[46.1 µM]
Cc1cccc2c1-c1sc(C(=O)Nc3ccccc3C(N)=O)cc1CO2 | nt | nt | -21.2% | 101.5 | -24.2% | ?
c1ccc2c(c1)[nH]c1c(N3CCSCC3)ncnc12 | 12.6µM* | 6.3% | nt | -32.5 | nt | -10.6%
Cc1cc(-c2ccccc2)nc2[n+]1CCN2C | -24.8% | -20.1% | -27.6% | -84.3* | -21.9% | -27.6%
Cc1cc(C)c(C(=O)/C=C/C=C/c2ccccc2)c(=O)[nH]1 | 0.7% | -13.9% | ? | 12.0 | -28.5% | 5.5%
N#CC(c1ccc(Cl)cc1)c1ccc2c(C(F)(F)F)cc(C(F)(F)F)nc2n1 (stereo not drawn) | ? | 2.82µM* | 14.1µM* | -106.5* | nt | 3.16µM*
CC(=O)C12CCCCC1CC1[C@@H]3CC(C)C4=CC(=O)CC[C@]4(C)C3CC[C@@]12C (stereo partly drawn) | -18.5% | 27.8%[46.1 µM] | -12.3% | -80.2* | -6.1% | 14.1%[46.1 µM]
C[N+]1(CC(=O)c2cccc([N+](=O)[O-])c2)CCOCC1 | nt | nt | -19.8% | nt | -25.0% | nt
Cc1cc(C)cc(Nc2nc3ccccc3n3cnnc23)c1 | nt | 25.7%[46.1 µM] | -20.7% | 11.4 | i | -21.2%[46.1 µM]
COc1ccc(-c2nc(CSCC(=O)N3CCN(c4cccc(C)c4)C(C)C3)c(C)o2)cc1OC (stereo not drawn) | 10µM* | ? | -24.7% | -18.4 | -12.8% | ?
